Compound activity as filed in PubChem BioAssay.
USP10 inh = inhibitors of human USP10 deubiquitinase; hit rate 1.1% among 47,000; purified USP10, Ub-rhodamine fluorescence, 60 min; Ubiquitin carboxyl-terminal hydrolase 10 (Homo sapiens), Q14694; inhibition, % at 20 µM
USP8 inh = inhibitors of human USP8 deubiquitinase; Ubiquitin carboxyl-terminal hydrolase 8 (Homo sapiens), P40818; purified USP8, Ub-rhodamine cleavage fluorescence, 30 min; inhibition, % at 20 µM; hit rate 4.2% among 47,000; AID 1645853, 2021
USP17 block = inhibitors of human USP17 deubiquitinase | Ubiquitin carboxyl-terminal hydrolase 17-like protein 5 (Homo sapiens), A8MUK1 | purified USP17, Ub-rhodamine cleavage fluorescence, 3 h | inhibition, % at 50 µM | hit rate 6.5% among 47,000
USP30 inh = inhibitors of human USP30 deubiquitinase | Ubiquitin carboxyl-terminal hydrolase 30 (Homo sapiens), Q70CQ3 | purified USP30, Ub-rhodamine cleavage fluorescence | inhibition, % at 25 µM | hit rate 5.3% among 47,000
USP28 block = inhibitors of human USP28 deubiquitinase. hit rate 3% among 47,000. Ubiquitin carboxyl-terminal hydrolase 28 (Homo sapiens), Q96RU2. purified USP28, Ub-rhodamine cleavage fluorescence, 30 min. inhibition, % at 25 µM. AID 1645857, 2021
* marks the source's active call; other numbers are inactive results; . = no result shown. This is a sample that favours compounds with a hit; in the whole collection about 14% have one here. Rule as the data show it: active = inhibition above about 30%; inactive = the rest.

SMILES	USP10 inh	USP8 inh	USP17 block	USP30 inh	USP28 block
Cc1cc2nc(C3CCN(C(=O)c4scnc4C)CC3)cc(=O)n2[nH]1	3.0	-58.8	-6.3	17.9	9.2
O=S(=O)(c1ccccc1Cl)N1CCN(c2ccc3nnc(-c4ccco4)n3n2)CC1	39.2*	49.7*	72.0*	38.5*	33.8*
Cc1ccc(C(=O)N2CCC3(CC2)CC2(CO3)Nc3ccccc3-n3cccc32)cn1 (centres undefined)	-0.2	66.8*	29.0	-184.5	-42.2
O=c1c2c(ccn1Cc1ccccc1F)ccn2Cc1cccnc1	0.4	2.1	-16.7	.	.
c1ccc(-c2ncc(-c3ccncc3)c(C3CCCNC3)n2)cc1 (centres undefined)	1.2	0.7	-4.9	-7.6	-6.2
COc1ccc(N2CCN(Cc3nnnn3Cc3ccc4c(c3)OCO4)CC2)cc1	1.1	-5.1	42.4*	52.9*	2.8
COc1cc(NC(=O)COC(=O)C2(c3ccccc3F)CCCC2)cc(OC)c1	13.9	25.6	14.3	41.4*	19.1
Fc1ccccc1-c1nnc([C@H]2CCN(Cc3cccnc3)C2)o1	-5.2	6.2	-29.6	-11.3	-6.6
NS(=O)(=O)c1ccc(CCNC(=O)c2nc(-c3ccccc3)n(-c3ccccc3)n2)cc1	0.1	-10.9	-9.0	-26.5	-5.4
Cc1cc(C(F)(F)F)n2nc(C3CCN(C(=O)c4cnn(C)c4C)C3)cc2n1 (centres undefined)	-3.1	91.9*	50.2*	-43.8	-18.1
COc1ccc2c(c1)CCc1c-2n[nH]c1C(=O)N1CCC(C(N)=O)CC1	1.5	-24.4	24.4	30.3*	8.5
O=S(=O)(Nc1ccccc1Cc1ccccc1)c1ccc(F)cc1	20.5	9.7	36.0*	38.2*	28.5
CCN(c1ccc(NC(=O)COC(=O)c2cccnc2Nc2cccc(C(F)(F)F)c2)cc1)C(C)C	11.9	9.0	5.0	24.3	13.0
COc1ccc(-n2ccn3c(CCC(=O)N4CCc5ccccc5C4)nnc3c2=O)cc1	0.7	0.6	-4.2	0.0	-10.1
CCOC(=O)c1csc(NC(=O)c2ccccc2Br)n1	2.8	-4.2	-0.1	5.5	41.4*
COc1ccccc1C1CC(c2ccccc2)N(C(=O)C2CC2)c2ncnn21 (centres undefined)	1.1	-1.0	-2.8	0.0	-2.3
CC(C)NS(=O)(=O)c1cccc2c(NC(=O)C(Cc3ccccc3)NC(=O)c3ccccc3)cccc12 (centres undefined)	5.3	23.8	6.2	79.4*	1.5
Cc1ccc(C(=O)NCC2COCCO2)cc1NC(=O)c1nsc2ccccc12 (centres undefined)	0.1	-2.2	-17.8	-4.4	-4.6
Cc1cc(NC(=O)c2cn(-c3cc(N4CCCC4)ncn3)cn2)ccc1F	-9.0	-36.9	-49.9	-442.2	-139.0
O=C(Nc1ccccc1)c1ccc2noc(-c3ccc(F)cc3)c2c1	-3.4	-59.0	-6.7	-12.6	4.4
COc1ccc(-c2cc(C(F)F)n3ncc(C(=O)N(Cc4ccccc4)Cc4ccccc4)c3n2)cc1	5.3	6.1	-4.9	0.9	-0.7
Cc1cccc(N2CCN(S(=O)(=O)c3c(C)[nH]c(C)c3-c3nnc(C)o3)CC2)c1	1.0	-1.7	-18.3	-41.7	-11.0
O=C(NCc1ccccc1)c1ccccc1OCc1ccc2c(c1)OCO2	12.9	16.8	31.0*	34.9*	2.6
COc1ccc2nc(C)cc(OCC(=O)Nc3cc(C)cc(C)c3)c2c1	-4.5	-5.5	35.9*	20.4	-10.8
CCCN1CCN(c2ncc3c(n2)CCN(Cc2ccccn2)C3)CC1	-5.9	-81.8	-45.8	-101.7	-35.4
CC(C)n1nccc1-c1cnc(CC2CCN(S(C)(=O)=O)C2)cn1 (centres undefined)	0.0	-35.8	-10.4	-16.7	-9.9
O=S(=O)(c1ccc(-c2ccc(Cl)cc2Cl)cc1)C1CCNCC1	-0.7	-3.0	6.8	44.5*	44.2*
COc1cc2[nH]c3c(N4CCC(C(N)=O)(N5CCCCC5)CC4)ncnc3c2cc1OC	9.0	12.1	11.2	30.4*	19.0
COc1cccc(CCN2C[C@H]3CCN(Cc4cccnc4)CC[C@H]3S2(=O)=O)c1	3.0	5.4	-8.8	6.4	1.7
O=[N+]([O-])c1ccc(N2CCc3nc(-c4ccccn4)ncc3C2)cc1	6.1	-262.9	70.4*	77.3*	8.1
